target: Cytochrome P450 3A4 (Homo sapiens) (UniProt P08684); test: qHTS Assay for Activators of Cytochrome P450 3A4 (AID 885); conditions: recombinant CYP3A4, Luciferin-PPXE luminescence, 60 min; series mostly up to 57.1 µM; activity change, positive = activation: at the top concentration; further: nearly all actives have a fitted effect of over 65% in size
Method in brief: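 20nM CYP3A4 + 25uM Luciferin-PPXE (=KM), 200mM KPO4; cpd 10 min RT; NADPH regen, 60 min RT; stop w/ detection buffer, 20 min; luminescence. Normalized to 57 uM ketoconazole.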

Sequence of Cytochrome P450 3A4 (Homo sapiens) (P08684 whole entry, looked up): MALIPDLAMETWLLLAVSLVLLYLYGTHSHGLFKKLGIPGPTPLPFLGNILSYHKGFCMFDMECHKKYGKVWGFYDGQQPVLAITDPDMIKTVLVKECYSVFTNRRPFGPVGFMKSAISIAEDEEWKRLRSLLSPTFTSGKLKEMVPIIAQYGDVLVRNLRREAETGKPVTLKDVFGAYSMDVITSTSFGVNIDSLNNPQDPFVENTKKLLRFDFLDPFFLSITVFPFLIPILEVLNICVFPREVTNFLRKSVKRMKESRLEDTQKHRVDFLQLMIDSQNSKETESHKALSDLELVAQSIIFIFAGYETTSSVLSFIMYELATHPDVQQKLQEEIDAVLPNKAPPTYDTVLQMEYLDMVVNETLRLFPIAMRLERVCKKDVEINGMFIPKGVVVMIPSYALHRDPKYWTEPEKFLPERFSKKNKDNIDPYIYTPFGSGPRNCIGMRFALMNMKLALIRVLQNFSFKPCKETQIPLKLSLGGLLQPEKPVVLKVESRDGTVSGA

Activity change, positive = activation, inactive:
CCC1=C(OC(=O)N(CC)CC)N2C(=O)OC(=NCCc3c[nH]c4ccccc34)[C@]2(Cc2ccccc2)[C@H]2C1=CC[C@H]1C(=O)N(C)C(=O)[C@H]12 -96.2%
NC(N)=NCCC[C@H](NC(=O)CC1(CC(=O)N2CCN(C3c4ccccc4NC(=O)c4ccccc43)CC2)CCCC1)C(=O)NCCn1c(=O)n(-c2ccccc2)n(-c2ccccc2)c1=O (stereo partly specified) -97.6%
CCC1=C(OC(=O)N(CC)CC)N2C(=O)OC(=NCc3ccccc3)[C@]2(C)[C@H]2C1=CC[C@H]1C(=O)N(c3ccccc3)C(=O)[C@H]12 -91.9%
CO[C@H]1COC(=O)[C@H](C)NC(=O)C/C=C\[C@@H](C)[C@@H](NS(=O)(=O)c2ccc(C)cc2)COC(=O)[C@H](OCc2ccccc2)/C=C\[C@@H]1C -79.4% [at 11.4 µM]
CC1(C(=O)NCc2cc(F)cc(C(F)(F)F)c2)C=CC2(CCCCC2)N1C(=O)c1ccccc1 (stereo unspecified) -102%
CNC(=O)[C@@H](Cc1ccccc1)N(C)C(=O)[C@@H](Cc1ccc2ccccc2c1)N(C)C(=O)/C=C/CC(C)(C)N -100%

From PubChem BioAssay (NCATS)
